“And” between values parts separate entries of the source, which are not always exact repeats. Equal entries are not always repeated. Results filed as inconclusive are left out. Values without a mark were called inactive. Calls follow the shape of the dose curve; as a rule, active = well fitted activation curve with a large enough effect in the signal ratio (not every such curve was filed as active); inconclusive = small, poorly fitted or top-dose-only effect, or a change in a side signal; inactive = flat fitted curve, though single readings scatter; the % refers to the signal ratio.
test: qHTS assay for small molecule activators of the p53 signaling pathway (AID 651743); settings: HCT-116 p53RE-bla, beta-lactamase FRET ratio, 16 h; hits give high values; also: series mostly up to about 92 µM; % of control where 0% means no effect
Procedure, shortened: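 p53RE-bla HCT-116 cells carrying a beta-lactamase reporter under p53 response elements were exposed to compounds for 16 hours at 37 C. Reporter activity read as fluorescence after 2 hours at room temperature with LiveBLAzer B/G FRET substrate.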

Row | Structure (SMILES) | activation
1 | CC(C)=C1CCC(C)CC1=O (centres undefined) | -1.57%
2 | O=C(O)c1ccc(C(=O)O)cc1 | -0.449% and 6.06%
3 | CCOc1ccccc1N | -1.62%
4 | CC(C)(O)CCC(C)(C)O | -3.36%
5 | C=C(C)OC(C)=O | -0.827%
6 | CC(=O)c1cc(C)oc1C | -2.3%
7 | CC(N)CN (centres undefined) | -0.238%
8 | O=C1NC(=O)c2cc([N+](=O)[O-])ccc21 | -2.78%
9 | CCC1CO1 (centres undefined) | -2.66%
10 | CCNS(=O)(=O)c1ccc(C)cc1 | -2.94%
11 | Nc1cccc([N+](=O)[O-])c1 | -4.7%
12 | Nc1ccccc1[N+](=O)[O-] | -3.02%
13 | Nc1c(Cl)cc(Cl)cc1Cl | -0.29%
14 | COC(=O)CC#N | -2.67%
15 | CO[Si](CCCNCCC[Si](OC)(OC)OC)(OC)OC | 0.23%
16 | CC1(N)CCC(C(C)(C)N)CC1 (centres undefined) | 0.302%
17 | C=Cc1ccccn1 | -2.17%
18 | CCCCCCO | -2.65%
19 | CCC(C)O (centres undefined) | -1.8%
20 | CCCCCCCCC | -1.85%
21 | CCN(CC)c1cccc(O)c1 | -0.279%
22 | Cc1ccc(C)cc1 | -3.21%
23 | O=C(O)c1cc(Cl)cc(Cl)c1 | 1.56%
24 | C[C@@H]1O[C@@H](O[C@@H]2[C@@H](O)[C@H](OCCc3ccc(O)c(O)c3)O[C@H](CO[C@@H]3O[C@H](CO)[C@@H](O)[C@H](O)[C@H]3O)[C@H]2OC(=O)/C=C/c2ccc(O)c(O)c2)[C@H](O)[C@H](O)[C@H]1O | -0.671%

From PubChem BioAssay (NCATS)
